Test systems include HCT-15 colon; HT29 colon; SNB-75 CNS; SNB-19 CNS; U251 CNS; PC-3 prostate; SK-MEL-5 melanoma; UACC-62 melanoma; LOX IMVI melanoma; SK-MEL-28 melanoma; SK-MEL-2 melanoma; EKVX NSCLC; SN12C renal; UO-31 renal; TK-10 renal; ACHN renal; CAKI-1 renal; CCRF-CEM leukemia; MOLT-4 leukemia; A498 renal.
What all share (experiment): NCI-60 one-dose screen, 48 h (100 = growth as untreated, 0 = no growth, -100 = all killed)
Settings in all cases: 10 µM unless noted

Experimental findings from PubChem BioAssay (NCI) are described below.

Compounds without any hit were thinned out: in the full panel of roughly 83,000, 20% have a hit.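 Growth was measured after 48 h exposure to one concentration of compound in 96-well plates. Values under 10 count as active.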 Values without a mark were called inactive. Activity calls are given as the source filed them.

As to `CC(=O)Nc1ccc2c(c1)/C(=C\C=C/c1ccc([N+](C)(C)C)cc1)c1ccccc1-2`, the growth was 89.1% with HCT-15 colon; 59.2% with HT29 colon; -1.84% (active) with SNB-75 CNS; 36.6% in the test with SNB-19 CNS; 26% in the test with U251 CNS; 68.4% with PC-3 prostate. Besides, the growth in the test with SK-MEL-5 melanoma is 36.1%; in the test with UACC-62 melanoma, 100%; in the test on LOX IMVI melanoma, 80.1%; in the test with SK-MEL-28 melanoma, 66.3%; with SK-MEL-2 melanoma it was 80.9%; in the test on EKVX NSCLC, 57.7%. Further, the growth was 16.6% in the test with SN12C renal; 64.5% with UO-31 renal; 103% in the test with TK-10 renal; 73.2% with ACHN renal; 65.8% with CAKI-1 renal; 67.3% with CCRF-CEM leukemia. Further, the growth in the test with MOLT-4 leukemia is 63.6%.
As to `COc1ccc(/C=C/C(=O)c2ccc(NC(=O)CN3CCN(c4cc5c(cc4F)c(=O)c(C(=O)O)cn5C4CC4)CC3)cc2)cc1`, the growth in the test on HCT-15 colon is 108%; with HT29 colon it was 114%; with SNB-75 CNS, 89.2%; with SNB-19 CNS, 94.7%; in the test with U251 CNS, 98.6%; in the test on PC-3 prostate it was 92.4%. The growth with SK-MEL-5 melanoma was 94%; with UACC-62 melanoma, 93.2%; with LOX IMVI melanoma it was 76.9%; in the test with SK-MEL-28 melanoma it was 106%; in the test on SK-MEL-2 melanoma it was 117%; in the test with SN12C renal, 95.9%. The growth in the test with UO-31 renal is 90.5%; with TK-10 renal, 106%; in the test with ACHN renal it was 114%; in the test on CAKI-1 renal, 93%; with A498 renal, 112%; with CCRF-CEM leukemia it was 102%. Further, the growth in the test with MOLT-4 leukemia was 101%.
Regarding `O=C(CCCn1c(=O)c2sc3ccccc3c2n2nnc(-c3ccccc3)c12)NCCc1cnc[nH]1`, the growth in the test on HCT-15 colon was -63.1% (active); with HT29 colon it was -94.1% (active); in the test on SNB-75 CNS it was 28.2%; with SNB-19 CNS, -12.3% (active); in the test with U251 CNS, -51.2% (active); in the test on PC-3 prostate, -14% (active). The growth with SK-MEL-5 melanoma was -69.6% (active); in the test on UACC-62 melanoma, -78.5% (active); with LOX IMVI melanoma, -16.7% (active); in the test on SK-MEL-28 melanoma, -49.7% (active); with SK-MEL-2 melanoma, -49.2% (active); with SN12C renal it was -78% (active). For the same compound, the growth in the test on UO-31 renal was -79.3% (active); with TK-10 renal, -62.4% (active); with ACHN renal, -37.9% (active); in the test on CAKI-1 renal, 14.9%; in the test on A498 renal, 95.6%; in the test on CCRF-CEM leukemia, 42.6%. The growth in the test on MOLT-4 leukemia is 73.3%.
`O=P([O-])(O)OP(=O)([O-])O.[NH-][C@H]1CCCC[C@@H]1[NH-].[OH-].[OH-].[Pt+4]`: the growth with HCT-15 colon was 102%; in the test on HT29 colon, 110%; in the test on SNB-75 CNS it was 86.6%; in the test on SNB-19 CNS it was 107%; in the test with U251 CNS it was 91.1%; in the test on PC-3 prostate it was 99.5%. The growth was 106% in the test on SK-MEL-5 melanoma; 103% in the test on UACC-62 melanoma; 102% in the test on LOX IMVI melanoma; 118% with SK-MEL-28 melanoma; 117% in the test with SK-MEL-2 melanoma; 100% in the test with EKVX NSCLC. The growth in the test with SN12C renal is 105%; in the test with UO-31 renal, 96.6%; in the test on TK-10 renal it was 102%; in the test on ACHN renal, 86.3%; in the test on CAKI-1 renal, 94.8%; in the test on MOLT-4 leukemia, 87.8%.
As for `O=C(COc1ccccc1)N1N=C(c2ccc(Cl)cc2)CC1c1c[nH]c2ccccc12` (stereo not given), the growth is 62.1% in the test on HCT-15 colon; 90.4% in the test on HT29 colon; 66.6% in the test with SNB-75 CNS; 93.3% with SNB-19 CNS; 58% in the test on U251 CNS; 63.2% in the test with PC-3 prostate. Further, the growth with SK-MEL-5 melanoma was 85.5%; with UACC-62 melanoma it was 70.9%; in the test with LOX IMVI melanoma, 59.1%; in the test on SK-MEL-28 melanoma it was 104%; in the test with SK-MEL-2 melanoma, 85.3%; in the test on SN12C renal, 62.7%. In addition, the growth with UO-31 renal is 25.7%; with TK-10 renal it was 93.6%; with ACHN renal it was 60.8%; in the test on CAKI-1 renal, 46%; in the test with A498 renal, 72.1%; in the test with CCRF-CEM leukemia, 11.3%. For the same compound, the growth with MOLT-4 leukemia was -8.31% (active).
As to `O=C(Nc1ccc(I)cc1)c1cccc([N+](=O)[O-])c1O`, the growth in the test with HCT-15 colon is 18.6%; in the test with HT29 colon, 28.1%; with SNB-75 CNS it was 41.2%; in the test on SNB-19 CNS, 16.8%; with U251 CNS, 10.3%; with PC-3 prostate it was 7.46% (active). Besides, the growth was -44.1% (active) in the test on SK-MEL-5 melanoma; 20.8% in the test on UACC-62 melanoma; 8.65% (active) in the test with LOX IMVI melanoma; 21.5% in the test on SK-MEL-28 melanoma; -11.9% (active) in the test with SK-MEL-2 melanoma; 8.49% (active) with EKVX NSCLC. The growth was 20.3% in the test on SN12C renal; -0.371% (active) with UO-31 renal; 7.73% (active) in the test on TK-10 renal; 21.8% in the test on ACHN renal; 13.4% with CAKI-1 renal; 25.9% in the test with CCRF-CEM leukemia. Moreover, the growth in the test with MOLT-4 leukemia is 8.55% (active).
In the case of `C#CCN1C(=O)/C(=c2\sc3n(c2=O)C2C(NN=3)N(CC)C(=O)N2CC)c2ccccc21` (stereo not given), the growth is 16% in the test on HCT-15 colon; 7.7% (active) in the test with HT29 colon; -25.2% (active) with SNB-75 CNS; 28% with SNB-19 CNS; 11.2% in the test on U251 CNS; 22.7% in the test on PC-3 prostate. For the same compound, the growth in the test on SK-MEL-5 melanoma is 12.4%; in the test on UACC-62 melanoma, 25.2%; in the test with LOX IMVI melanoma, 27.1%; with SK-MEL-28 melanoma it was 43.4%; in the test on SK-MEL-2 melanoma, 45.1%; in the test on EKVX NSCLC, 64.9%. The growth in the test on SN12C renal is 32.4%; in the test on UO-31 renal, 40.1%; in the test with TK-10 renal it was 39.7%; in the test with ACHN renal, 19.8%; in the test on CAKI-1 renal, 23.5%; in the test on MOLT-4 leukemia, 20.9%.
In the case of `Nc1c(C(=O)Nc2cccc([N+](=O)[O-])c2)sc2nc3c(cc12)C(O)CCC3` (stereo not given), the growth is 39.9% with HCT-15 colon; 17.4% in the test with HT29 colon; 16.9% in the test on SNB-75 CNS; 79.9% in the test on SNB-19 CNS; 51.4% in the test on U251 CNS; 57.2% in the test with PC-3 prostate. Also, the growth with SK-MEL-5 melanoma is 35.1%; with UACC-62 melanoma, 47.3%; in the test with LOX IMVI melanoma it was 62.8%; in the test on SK-MEL-28 melanoma it was 54.9%; in the test on SK-MEL-2 melanoma, 26.2%; in the test on SN12C renal it was 65.8%. Further, the growth is 69% in the test on UO-31 renal; 76.6% in the test with TK-10 renal; 92.1% in the test on ACHN renal; 66.7% in the test on CAKI-1 renal; 27.6% with A498 renal; 37.2% with CCRF-CEM leukemia. Moreover, the growth with MOLT-4 leukemia is 42.2%.
